Our source for the growth values is PubChem BioAssay (NCI).

Among the test systems are RPMI-8226 leukemia; OVCAR-8 ovarian; OVCAR-5 ovarian; SK-OV-3 ovarian; IGROV1 ovarian; HS 578T breast; NCI/ADR-RES ovarian; T-47D breast; OVCAR-4 ovarian; OVCAR-3 ovarian.
Holding throughout (assay): NCI-60 one-dose screen, 48 h (100 = growth as untreated, 0 = no growth, -100 = all killed)
Common to all, as to conditions: 10 µM

SMILES strings stand for the structures. The panel holds about 83,000 compounds, 20% with a hit somewhere; the sample as a whole holds those more often.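 Each cell line was grown in a 96-well plate and treated with one concentration of compound for 48 hours. Values below 10 were considered active.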 Values without a mark were called inactive. Calls of active or inactive are those of the source.

Consider `COc1ccc2nc3ccccc3c(NCCNCC(C)O)c2c1` (centres undefined), for which the growth was -1.19% (active) in the assay on RPMI-8226 leukemia; -2.99% (active) in the assay on OVCAR-8 ovarian; 1.61% (active) in the assay with OVCAR-5 ovarian; -3.44% (active) in the assay with SK-OV-3 ovarian; 4.2% (active) with IGROV1 ovarian; 28.4% in the assay on HS 578T breast. Moreover, the growth with NCI/ADR-RES ovarian is 73.6%; with T-47D breast it was -3.73% (active).
Regarding `CS(=O)(=O)Nc1ccc(Nc2c3ccccc3nc3cc(N)ccc23)cc1`, the growth is 21.6% in the assay on RPMI-8226 leukemia; 24.8% in the assay with OVCAR-8 ovarian; 43.2% in the assay on OVCAR-4 ovarian; 32% in the assay on SK-OV-3 ovarian; 37.5% with IGROV1 ovarian; 15.3% in the assay with OVCAR-3 ovarian. Also, the growth with HS 578T breast was 23.7%; in the assay with NCI/ADR-RES ovarian, 96.5%; with T-47D breast it was -14.5% (active).
Consider `CN(C)N=Nc1nn(C(=O)Nc2ccc(Cc3ccccc3)cc2)c2ccccc12`, for which the growth in the assay on RPMI-8226 leukemia was 47.5%; in the assay on OVCAR-8 ovarian it was 48.8%; in the assay on OVCAR-4 ovarian it was 52.1%; in the assay on SK-OV-3 ovarian it was 102%; in the assay with IGROV1 ovarian, 84.8%; with OVCAR-3 ovarian, 45.7%. Also, the values for the growth in the assay on HS 578T breast, in the assay on NCI/ADR-RES ovarian and with T-47D breast were 100%, 46.6% and 24.3%, respectively.
`COc1ccc(-c2nn(-c3cccc(NC(=O)Nc4cc(C(F)(F)F)cc(C(F)(F)F)c4)c3)cc2-c2ccncc2)cc1Cl`: the growth in the assay with RPMI-8226 leukemia was -25.1% (active); with OVCAR-8 ovarian, 1.12% (active); with OVCAR-4 ovarian, 16.4%; with SK-OV-3 ovarian, 8.88% (active); in the assay with IGROV1 ovarian, 4.91% (active); in the assay with OVCAR-3 ovarian, 5.75% (active). In addition, the results for the growth with HS 578T breast and in the assay with NCI/ADR-RES ovarian were 0.225% (active) and 5.83% (active), respectively.
Turning to `CC1(C)Cc2c(sc3ncn4nc(-c5ccc(O)cc5)nc4c23)CO1`, the growth with RPMI-8226 leukemia was 57.7%; with OVCAR-8 ovarian it was 58.5%; in the assay on OVCAR-4 ovarian, 64.1%; in the assay with SK-OV-3 ovarian, 79.8%; in the assay with IGROV1 ovarian it was 75.5%; with OVCAR-3 ovarian it was 86.5%. Further, the growth was 65.3% with HS 578T breast, 64.7% with NCI/ADR-RES ovarian and 48.7% with T-47D breast.
As to `CCCCCCCCCCCCC1C/C=C\CCCC(=O)O1` (centres undefined), the growth with RPMI-8226 leukemia was 89.7%; with OVCAR-8 ovarian, 104%; in the assay on OVCAR-5 ovarian it was 101%; in the assay with SK-OV-3 ovarian it was 95.5%; with IGROV1 ovarian, 110%; in the assay with OVCAR-3 ovarian, 107%. The growth in the assay on HS 578T breast was 113%; with NCI/ADR-RES ovarian it was 119%; with T-47D breast it was 91.2%.
For `CCN(CC)CCC(CNc1c(C)cnc2cc(Cl)ccc12)c1ccc(Cl)c(Cl)c1` (centres undefined), the growth with RPMI-8226 leukemia was 24.5%; with OVCAR-8 ovarian, 65.7%; in the assay with OVCAR-4 ovarian, 63.6%; in the assay on SK-OV-3 ovarian, 84.1%; in the assay with IGROV1 ovarian, 33.2%; with OVCAR-3 ovarian it was 77%. Also, the growth in the assay on HS 578T breast is 72.3%; in the assay on NCI/ADR-RES ovarian, 63.7%; in the assay on T-47D breast, 65.4%.
On to `CCOCCOCCOCCOCCOCCOCCOCCOCCOCCO` (tested in a mixture with another compound), for which the growth was -33.3% (active) in the assay on RPMI-8226 leukemia; 5.89% (active) in the assay on OVCAR-8 ovarian; 21.3% in the assay with OVCAR-4 ovarian; 38.2% in the assay on SK-OV-3 ovarian; 30.2% in the assay on IGROV1 ovarian; -16.8% (active) in the assay on OVCAR-3 ovarian. Besides, the values for the growth with HS 578T breast, in the assay with NCI/ADR-RES ovarian and in the assay on T-47D breast were 39.6%, 55.7% and 16.6%, respectively.
Regarding `COc1cccc(NC(=O)c2sc3nc4c(cc3c2N)C(O)CCC4)c1` (centres undefined), the growth was 7.49% (active) in the assay on RPMI-8226 leukemia; 17.5% in the assay with OVCAR-8 ovarian; 50.3% with OVCAR-5 ovarian; 24% in the assay with SK-OV-3 ovarian; 27.7% with IGROV1 ovarian; -34.6% (active) in the assay on OVCAR-3 ovarian. Also, the growth in the assay with HS 578T breast was 29.7%; in the assay with NCI/ADR-RES ovarian it was 8.86% (active); in the assay on T-47D breast, 62.1%.
With `C#Cc1ccc(-n2c(/C=C/c3ccc(C(F)(F)F)cc3)nc3ncccc3c2=O)cc1`, the growth with RPMI-8226 leukemia is -9.89% (active); in the assay on OVCAR-8 ovarian it was 17.2%; with OVCAR-5 ovarian it was 68.8%; in the assay on SK-OV-3 ovarian it was 54.1%; in the assay with IGROV1 ovarian, 34%; with OVCAR-3 ovarian it was -8.86% (active). The figures for the growth in the assay on HS 578T breast, in the assay on NCI/ADR-RES ovarian and with T-47D breast were 72.4%, 29.3% and 35.4%, respectively.
Regarding `COc1cc(OC)cc(-c2cncn2-c2ccc(-c3nc4cc(OC)cc(OC)c4s3)cc2)c1`, the growth in the assay on RPMI-8226 leukemia is 44.6%; in the assay with OVCAR-8 ovarian, 80.7%; with OVCAR-5 ovarian, 99.9%; in the assay on SK-OV-3 ovarian, 70.5%; in the assay on IGROV1 ovarian, 56.1%; in the assay on OVCAR-3 ovarian, 20.3%. Further, the results for the growth with HS 578T breast, in the assay with NCI/ADR-RES ovarian and with T-47D breast were 50.3%, 21.2% and 62.8%, respectively.
As for `CC[C@H](C)C(=O)O[C@H]1CCC=C2C=C[C@H](C)C(CCC3C[C@@H](O)CC(=O)O3)[C@H]21` (some centres undefined), the growth was 96.8% in the assay on RPMI-8226 leukemia; 45.2% with OVCAR-8 ovarian; 98.7% with OVCAR-4 ovarian; 70.9% in the assay with SK-OV-3 ovarian; 42.5% with IGROV1 ovarian; 112% with OVCAR-3 ovarian. Further, the growth in the assay with HS 578T breast was 59.4%; in the assay on NCI/ADR-RES ovarian, 21.5%; with T-47D breast it was 105%.
In the case of `COc1ccc(Cl)cc1C(=O)Nc1nc2ccc(Cl)cc2s1`, the growth in the assay on RPMI-8226 leukemia was 80.5%; in the assay on OVCAR-8 ovarian, 88.9%; in the assay on OVCAR-5 ovarian, 124%; with SK-OV-3 ovarian, 91.9%; with IGROV1 ovarian it was 65.9%; in the assay on OVCAR-3 ovarian, 103%. The growth was 102% with HS 578T breast, 102% with NCI/ADR-RES ovarian and 47.2% in the assay with T-47D breast.
In the case of `O=C(Nc1ccc(CO)cc1)c1ccccc1Nc1ccnc(C(F)(F)F)c1`, the growth with RPMI-8226 leukemia is 89%; in the assay with OVCAR-8 ovarian it was 98.3%; in the assay with OVCAR-5 ovarian it was 104%; in the assay with SK-OV-3 ovarian it was 101%; with IGROV1 ovarian, 101%; in the assay with OVCAR-3 ovarian, 110%. Besides, the growth in the assay with HS 578T breast is 93.7%; in the assay on NCI/ADR-RES ovarian it was 102%; with T-47D breast it was 86.9%.
